Drawing on PubChem BioAssay, this text covers composite z-score and z-score for 5 compounds.

Each structure is given as a SMILES string. Active and inactive are the calls of the source.

Test [1] can be described thus: small molecules captured by biotinylated probe aFSTL3 – biochemical, small-molecule microarray, fluorescence 635/667, stem cell growth factor project, primary screen (AID 1064).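 Also: measures binding of the biotinylated anti-FSTL3 antibody to printed compounds.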 To be noted: higher = more signal.
Test [2] can be described thus: binders from COS7 lysate, DM2A8 probe, primary screen, torsin A project, cell lysate, small-molecule microarray, fluorescence 635/667 (AID 1065). To be noted: higher = more signal, COS7 lysate expressing mutant human TOR1A.
The nature of test [3]: small molecules captured by biotinylated probe aFGF2 – biochemical, small-molecule microarray, fluorescence 635/667, stem cell growth factor project, primary screen (AID 1067).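 Also: measures binding of biotinylated aFGF2 protein to printed compounds on slides; z-score merges feature fluorescence and signal-to-noise across triplicate slides.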 To be noted: higher = more signal.
Test [4] can be described thus: small molecules captured by biotinylated probe aFGF10 – biochemical, small-molecule microarray, fluorescence 635/667, stem cell growth factor project, primary screen (AID 1071).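 Also: score merges 667 nm spot intensity and signal to noise from triplicate slides.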 To be noted: higher = more signal.
For test [5], the target named is Neurogenic locus notch homolog protein 2 (Homo sapiens) (UniProt Q04721). The test is described as follows: small molecules binding Notch2 protein – biochemical, small-molecule microarray, 635 nm fluorescence, stem cell growth factors, primary screen (AID 1073). To be noted: higher = more signal.
Test [6] concerns the target Pro-neuregulin-1, membrane-bound isoform (Homo sapiens) (UniProt Q02297). Nature of the test: small molecules binding neuregulin-1 protein – biochemical, small-molecule microarray, fluorescence 635/667, psychiatric disease protein project, primary screen (AID 1075).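 Also: score combines 667 nm spot fluorescence with signal to noise.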 The settings on record: NRG1 binding, 635 nm fluorescence, higher = more signal.
Test [7] deals with Neuregulin-1 EGF-like domain. Nature of the test: small molecules binding NRG1 EGF domain – biochemical, small-molecule microarray, 635 nm fluorescence, primary screen (AID 1081).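 Also: binding of the protein to compounds printed on small-molecule microarray slides.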 To be noted: higher = more signal.
Test [8] can be described thus: FRG1 expression reporter modulators in myotubes – cell-based, C2C12 myotubes, firefly/Renilla luciferase, luminescence, FRG1 inhibition for FSHD, primary screen (AID 1084). To be noted: FRG1 promoter luciferase, higher = more signal, called active from +8 up or from −8 down.
Test [9] is described as follows: small molecules captured by biotinylated probe aFST – biochemical, small-molecule microarray, fluorescence 635/667, stem cell growth factor project, primary screen (AID 1086).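 Also: score merges 667 nm fluorescence with signal-to-noise of each printed compound spot.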 To be noted: higher = more signal.
A short description of test [10]: binders of probe aHhip on microarray, primary screen, stem cell growth factor project, biochemical, small-molecule microarray, fluorescence 635/667 (AID 1087).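 Also: score merges spot fluorescence at 667nm with spot signal to noise ratio.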 The settings on record: higher = more signal.
Test [11] relates to PRMT1 (protein arginine N-methyltransferase 1). The test is described as follows: small molecules binding arginine methyltransferase PRMT1 – biochemical, small-molecule microarray, 635 nm fluorescence, primary screen (AID 1088).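 Also: binding of Prmt1 protein to compounds spotted on small-molecule microarray slides.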 The settings on record: higher = more signal.
Test [12] in a line: growth effects on S. cerevisiae YJM789 – YJM789 clinical isolate, OD600, 24 h, basal, primary screen (AID 1089).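 Also: growth of clinical yeast isolate S. cerevisiae YJM 789 seeded 1000 cells per well; test concentration not given here.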 To be noted: higher = more signal, called active from +8 up or from −8 down.
A short description of test [13]: S. pombe growth modifiers, basal conditions – strain 972, OD600, 24 h, no modulator, primary screen (AID 1090).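 Also: basal condition with compound alone and no growth modifier present; test concentration not given here.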 The settings on record: S. pombe 972 growth, higher = more signal, called active from +8 up or from −8 down.
Test [14] in a line: budding yeast growth modifiers under rapamycin – strain BY4716, OD600, 96 h, primary screen (AID 1091). Also: test concentration not given here. The settings on record: S. cerevisiae BY4716 + rapamycin, higher = more signal, called active from +8 up or from −8 down.
The target in test [15] is Torsin-1A-interacting protein 2 (Homo sapiens) (UniProt Q8NFQ8). The test is described as follows: small molecules binding lysate-expressed LULL1 – cell lysate, human LULL1 lysate, 635/667 nm fluorescence, primary screen (AID 1092).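 Also: probe is lysate of COS7 cells overexpressing human LULL1; score merges per-feature 667 nm fluorescence with signal-to-noise.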 To be noted: small-molecule microarray, hLULL1 lysate binding, 635 nm fluorescence; higher = more signal.
Chain of Torsin-1A-interacting protein 2 (Homo sapiens) (Q8NFQ8 whole entry, looked up): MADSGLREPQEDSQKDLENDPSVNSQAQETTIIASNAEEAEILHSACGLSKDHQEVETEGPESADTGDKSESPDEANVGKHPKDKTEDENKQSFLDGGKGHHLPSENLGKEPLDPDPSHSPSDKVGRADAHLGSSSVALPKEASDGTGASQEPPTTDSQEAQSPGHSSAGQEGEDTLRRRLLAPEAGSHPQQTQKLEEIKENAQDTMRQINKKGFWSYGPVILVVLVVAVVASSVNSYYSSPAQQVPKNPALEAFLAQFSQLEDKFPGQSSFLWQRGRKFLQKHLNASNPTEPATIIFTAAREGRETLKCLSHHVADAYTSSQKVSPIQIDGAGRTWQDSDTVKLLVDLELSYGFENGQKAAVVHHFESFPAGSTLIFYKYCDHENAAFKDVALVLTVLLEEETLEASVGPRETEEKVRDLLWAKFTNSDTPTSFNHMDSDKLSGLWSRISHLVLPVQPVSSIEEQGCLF
Test [16] can be described thus: optical density change of DRC41 E. coli – strain DRC41, OD650, 24 h, E. coli filamentation project, primary screen (AID 1093).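 Also: MC1000 strain lacking acrAB efflux and sulA so SOS filamentation is blocked; test concentration not given here.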 The settings on record: E. coli DRC41 growth, higher = more signal, called active from +8 up or from −8 down.
A short description of test [17]: probe aLefty2 binding to arrayed compounds – biochemical, biotinylated probe, 635/667 nm fluorescence, primary screen (AID 1094).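 Also: score merges spot fluorescence near 667 nm with spot signal-to-noise ratio.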 To be noted: small-molecule microarray, higher = more signal.
For test [18], the system named is Noggin (protein binding on small-molecule microarray). The test is described as follows: small molecules binding Noggin protein – biochemical, 635/667 nm fluorescence, primary screen (AID 1095).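 Also: score merges 667 nm feature fluorescence with signal to noise over triplicate slides.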 The settings on record: 635 nm fluorescence, higher = more signal.
Test [19] has as its target Neurogenic locus notch homolog protein 3 (Homo sapiens) (UniProt Q9UM47). Nature of the test: small molecules binding NOTCH3 protein – biochemical, 635/667 nm fluorescence, primary screen (AID 1096). To be noted: small-molecule microarray, 635 nm fluorescence, higher = more signal.
A short description of test [20]: probe aEGFR binding to arrayed compounds – biochemical, biotinylated probe, 635/667 nm fluorescence, primary screen (AID 1097).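 Also: probe is a biotinylated anti-EGFR antibody binding compounds printed on slides; score combines fluorescence near 667 nm and signal to noise of each spot.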 To be noted: small-molecule microarray, higher = more signal.

Chain of Pro-neuregulin-1, membrane-bound isoform (Homo sapiens) (Q02297 whole entry, looked up, the tested form may be a part, canonical isoform): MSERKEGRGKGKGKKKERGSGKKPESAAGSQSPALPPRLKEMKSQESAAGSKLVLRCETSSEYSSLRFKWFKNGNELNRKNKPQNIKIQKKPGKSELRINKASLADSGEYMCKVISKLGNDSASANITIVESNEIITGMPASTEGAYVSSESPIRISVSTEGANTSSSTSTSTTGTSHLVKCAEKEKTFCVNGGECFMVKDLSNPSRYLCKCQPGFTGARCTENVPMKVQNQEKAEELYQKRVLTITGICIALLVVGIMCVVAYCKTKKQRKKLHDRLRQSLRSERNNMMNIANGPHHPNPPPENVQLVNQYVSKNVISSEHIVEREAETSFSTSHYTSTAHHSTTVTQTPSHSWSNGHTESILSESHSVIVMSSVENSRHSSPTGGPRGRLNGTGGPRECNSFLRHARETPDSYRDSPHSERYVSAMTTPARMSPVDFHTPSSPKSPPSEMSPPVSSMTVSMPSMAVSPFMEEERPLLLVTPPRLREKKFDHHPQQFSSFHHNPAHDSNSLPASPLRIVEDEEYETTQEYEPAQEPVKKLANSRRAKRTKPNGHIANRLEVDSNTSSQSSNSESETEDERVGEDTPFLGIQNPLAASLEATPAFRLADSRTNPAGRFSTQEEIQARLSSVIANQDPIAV
Chain of Neurogenic locus notch homolog protein 3 (Homo sapiens) (Q9UM47 whole entry, looked up): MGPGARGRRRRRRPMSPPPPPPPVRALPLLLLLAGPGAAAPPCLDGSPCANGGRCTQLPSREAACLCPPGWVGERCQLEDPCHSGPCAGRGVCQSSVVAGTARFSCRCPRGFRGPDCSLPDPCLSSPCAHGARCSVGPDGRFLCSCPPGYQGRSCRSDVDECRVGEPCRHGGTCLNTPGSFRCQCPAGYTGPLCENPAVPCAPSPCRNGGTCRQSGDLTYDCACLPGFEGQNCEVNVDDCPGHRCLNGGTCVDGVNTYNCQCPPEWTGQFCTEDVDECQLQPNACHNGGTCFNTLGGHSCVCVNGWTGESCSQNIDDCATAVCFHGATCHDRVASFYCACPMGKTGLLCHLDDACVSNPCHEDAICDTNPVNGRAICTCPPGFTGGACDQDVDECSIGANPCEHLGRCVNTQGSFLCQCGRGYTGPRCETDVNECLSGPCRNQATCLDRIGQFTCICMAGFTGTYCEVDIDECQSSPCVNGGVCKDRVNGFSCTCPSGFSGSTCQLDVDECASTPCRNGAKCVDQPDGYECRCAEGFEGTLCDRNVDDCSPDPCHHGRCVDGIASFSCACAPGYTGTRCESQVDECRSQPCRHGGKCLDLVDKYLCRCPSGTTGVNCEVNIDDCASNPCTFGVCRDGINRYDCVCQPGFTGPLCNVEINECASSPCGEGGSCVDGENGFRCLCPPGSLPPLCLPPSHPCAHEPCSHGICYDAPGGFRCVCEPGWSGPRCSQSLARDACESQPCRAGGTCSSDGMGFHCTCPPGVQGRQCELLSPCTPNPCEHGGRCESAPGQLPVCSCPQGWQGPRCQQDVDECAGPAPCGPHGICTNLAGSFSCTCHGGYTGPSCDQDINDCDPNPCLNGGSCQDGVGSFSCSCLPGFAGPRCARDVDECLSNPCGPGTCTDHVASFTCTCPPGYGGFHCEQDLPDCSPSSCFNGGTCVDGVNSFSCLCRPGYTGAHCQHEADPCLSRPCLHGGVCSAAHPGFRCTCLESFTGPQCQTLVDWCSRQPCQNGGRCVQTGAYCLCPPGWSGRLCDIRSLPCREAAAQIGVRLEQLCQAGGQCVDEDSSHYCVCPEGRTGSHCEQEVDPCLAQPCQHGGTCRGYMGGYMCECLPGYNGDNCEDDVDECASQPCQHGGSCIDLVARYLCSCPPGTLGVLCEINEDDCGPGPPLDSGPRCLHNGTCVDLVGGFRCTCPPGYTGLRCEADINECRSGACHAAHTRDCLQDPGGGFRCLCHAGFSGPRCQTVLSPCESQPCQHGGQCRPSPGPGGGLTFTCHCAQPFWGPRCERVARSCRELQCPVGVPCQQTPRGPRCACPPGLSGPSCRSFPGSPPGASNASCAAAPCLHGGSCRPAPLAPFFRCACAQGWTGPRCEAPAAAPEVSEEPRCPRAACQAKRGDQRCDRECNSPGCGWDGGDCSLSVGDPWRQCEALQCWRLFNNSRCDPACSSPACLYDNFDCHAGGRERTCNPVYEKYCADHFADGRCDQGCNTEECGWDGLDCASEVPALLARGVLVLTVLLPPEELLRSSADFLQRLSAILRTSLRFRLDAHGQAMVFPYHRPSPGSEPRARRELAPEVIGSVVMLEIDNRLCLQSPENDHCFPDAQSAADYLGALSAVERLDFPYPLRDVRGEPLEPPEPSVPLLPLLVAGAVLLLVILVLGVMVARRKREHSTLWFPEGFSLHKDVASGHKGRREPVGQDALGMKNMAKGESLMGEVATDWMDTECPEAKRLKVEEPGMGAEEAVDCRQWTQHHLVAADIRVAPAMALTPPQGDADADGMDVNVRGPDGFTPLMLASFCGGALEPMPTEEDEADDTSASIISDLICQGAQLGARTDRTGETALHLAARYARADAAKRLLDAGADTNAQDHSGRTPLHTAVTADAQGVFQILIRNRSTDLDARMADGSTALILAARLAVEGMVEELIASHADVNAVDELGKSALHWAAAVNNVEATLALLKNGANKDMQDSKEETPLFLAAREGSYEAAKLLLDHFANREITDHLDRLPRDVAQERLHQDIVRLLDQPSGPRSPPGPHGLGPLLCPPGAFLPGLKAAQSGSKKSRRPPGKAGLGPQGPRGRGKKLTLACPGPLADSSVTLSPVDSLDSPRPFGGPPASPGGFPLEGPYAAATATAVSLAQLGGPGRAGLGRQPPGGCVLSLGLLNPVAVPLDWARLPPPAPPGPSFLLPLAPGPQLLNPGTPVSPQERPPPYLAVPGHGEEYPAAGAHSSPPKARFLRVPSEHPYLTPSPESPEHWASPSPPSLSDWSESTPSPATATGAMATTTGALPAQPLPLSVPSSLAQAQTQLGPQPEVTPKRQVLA

On to `COc1cc(OC)c(C(O)C2C=CC3C(=O)N(c4ccccc4)C(=O)C3N2Nc2ccc(C(C)C)cc2)cc1Br` (stereo not given), for which the composite z-score in test [1] was 0.108; in test [2], -0.0919; in [3] it was 0.0559; in test [4] it was 0.774; in test [5], 1.44; in test [6] it was 1.4. For the same compound, the composite z-score is 1.28 in test [7]; 1.2 in test [9]; -0.0994 in [10]; 1.48 in [11]; 3.55 in test [15]; 0.136 in test [17]. For the same compound, the composite z-score in test [18] is -0.276; in test [19], 1.05; in [20], 0.582. Further, the z-score was -2.19 (inactive) in test [8]; -0.0401 (inactive) in test [12]; 1.09 (inactive) in test [13]; -0.323 (inactive) in test [14]; 0.315 (inactive) in [16].
On to `COC(=O)[C@@]1(Cc2ccc(OC)cc2)[C@H]2c3cc(C(=O)N(C)C)[nH]c3C[C@H]2CN1C(=O)c1ccccc1`, for which the composite z-score in test [1] is -0.231; in test [2], -0.884; in test [3], 0.0992; in test [4] it was 0.304; in test [5], 0.793; in test [6], 0.882. The composite z-score in [7] was 0.977; in test [9], 0.019; in [10], -0.0905; in test [11] it was -0.614; in test [15] it was 0.982; in test [17], 0.096. The composite z-score in test [18] was -0.337; in test [19], 0.201; in test [20], -0.0594. The z-score in test [8] is 1.04 (inactive); in test [12], 0.0372 (inactive); in [13] it was 1.15 (inactive); in test [14] it was 0.0745 (inactive); in test [16], 0.0515 (inactive).
On to `CO[C@H]1O[C@H](CO)[C@@H](OC(=O)Nc2ccccc2-c2ccccc2)[C@H](OC(=O)Nc2ccccc2)[C@H]1OC(=O)Nc1ccccc1`, for which the composite z-score in test [1] is 0.164; in [2] it was 0.514; in test [3] it was -0.0067; in [4], 1.25; in test [5], 1.48; in test [6], 1.55. In addition, the composite z-score was 1.33 in test [7]; 0.941 in [9]; -0.0237 in test [10]; 1.54 in [11]; 3.12 in [15]; 0.208 in test [17]. In addition, the composite z-score in test [18] was found to be 1.2; in test [19] it was 1.1; in test [20] it was 0.0903. In addition, the z-score in test [8] is 1.66 (inactive); in test [12], 1.81 (inactive); in test [13], 1.21 (inactive); in test [14], 5.33 (inactive); in test [16] it was 0.517 (inactive).
On to `Cc1ccc(S[C@]2(C(=O)NC(C)C)CC(=O)N(C3CCCCC3)[C@@H]2c2ccc(CO)cc2I)cc1`, for which the composite z-score in test [1] is -0.183; in test [2], 2.15; in test [3] it was -0.0257; in test [4] it was 0.308; in test [5], 0.777; in test [6], 0.897. The composite z-score was 1.33 in [7]; 0.276 in [9]; -0.399 in test [10]; 1.54 in test [11]; 2.84 in [15]; -0.0977 in test [17]. The figures for the composite z-score in test [18], in [19] and in [20] were 0.7, 0.884 and 0.0203, respectively. Besides, the z-score was -4.76 (inactive) in [8]; -1.15 (inactive) in test [12]; 0.145 (inactive) in test [13]; 2.68 (inactive) in test [14]; -0.317 (inactive) in test [16].
As for `[N-]=[N+]=Nc1ccccc1C[C@@]1(C(=O)NCc2ccccc2)N=C(c2ccc(OCCCO)cc2)O[C@@H]1c1ccccc1N=[N+]=[N-]`, the composite z-score worked out at 0.581 in test [1]; 0.504 in test [2]; 0.0678 in test [3]; 1.04 in test [4]; 1.09 in [5]; 0.966 in test [6]. For the same compound, the composite z-score in test [7] was 1.06; in [9], 0.602; in [10], -0.175; in test [11], 1.58; in test [15], 1.69; in [17] it was 0.469. Besides, the figures for the composite z-score in test [18], in test [19] and in test [20] were 1.2, 0.762 and 0.0883, respectively. Further, the z-score in test [8] was -1.24 (inactive); in test [12], -0.642 (inactive); in [13], -0.468 (inactive); in test [14] it was 5.27 (inactive); in test [16], 0.0498 (inactive).
